3T3 cytotox: Cytotoxic Profiling in NIH 3T3 Cell Line of Diverse Libraries Using Quantitative High-Throughput Screening; Potency, µM (titrated, usually from 96.7 µM), for the others: top-dose activity change, negative = cytotoxicity, actives largely listed as inhibitors; hit rate 4.3% among 94,000; NIH 3T3 viability, CellTiter-Glo ATP luminescence, 48-72 h; also: % is scaled to controls: 0 for no effect and ±100 for the full control effect; nearly all actives have a fitted effect of over 55% in size
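ATP-dependent luminescence (CellTiter-Glo) served as the viability signal for NIH 3T3 cells treated with compound for 48 or 72 hr at 37 °C.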
HEK293 tox: Cytotoxic Profiling in HEK 293 Cell Line of Diverse Libraries Using Quantitative High-Throughput Screening; HEK 293 viability, ATP luminescence (CellTiter-Glo), 48-72 h; Potency, µM (doses to about 115 µM), without a hit: at the highest dose activity change, negative = cytotoxicity, usual class: inhibitors; hit rate 6.6% among 94,000; also: % is scaled to controls: 0 for no effect and ±100 for the full control effect; nearly all actives have a fitted effect of over 60% in size
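Luminescence from cellular ATP, measured with CellTiter-Glo, indicates HEK 293 viability. Cells plated at 250 cells/well are treated with compound for 48 or 72 hr at 37 degree Celsius before reagent addition.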
NPR1 antag: Natriuretic polypeptide receptor (hNpr1) antagonism - Primary qHTS. Atrial natriuretic peptide receptor 1 (Homo sapiens), P16066. HEK293 hNpr1 GloSensor cGMP, ANP-stimulated luminescence. Potency, µM (highest dose often 46.3 µM), for inactives: top-dose activity change, negative = inhibition, hits mostly inhibitors. hit rate 1.6% among 76,000; calls by dose curve; also: % is scaled to controls: 0 for no effect and ±100 for the full control effect; nearly all actives have a fitted effect of over 60% in size
Target sequence (P16066 whole entry, looked up): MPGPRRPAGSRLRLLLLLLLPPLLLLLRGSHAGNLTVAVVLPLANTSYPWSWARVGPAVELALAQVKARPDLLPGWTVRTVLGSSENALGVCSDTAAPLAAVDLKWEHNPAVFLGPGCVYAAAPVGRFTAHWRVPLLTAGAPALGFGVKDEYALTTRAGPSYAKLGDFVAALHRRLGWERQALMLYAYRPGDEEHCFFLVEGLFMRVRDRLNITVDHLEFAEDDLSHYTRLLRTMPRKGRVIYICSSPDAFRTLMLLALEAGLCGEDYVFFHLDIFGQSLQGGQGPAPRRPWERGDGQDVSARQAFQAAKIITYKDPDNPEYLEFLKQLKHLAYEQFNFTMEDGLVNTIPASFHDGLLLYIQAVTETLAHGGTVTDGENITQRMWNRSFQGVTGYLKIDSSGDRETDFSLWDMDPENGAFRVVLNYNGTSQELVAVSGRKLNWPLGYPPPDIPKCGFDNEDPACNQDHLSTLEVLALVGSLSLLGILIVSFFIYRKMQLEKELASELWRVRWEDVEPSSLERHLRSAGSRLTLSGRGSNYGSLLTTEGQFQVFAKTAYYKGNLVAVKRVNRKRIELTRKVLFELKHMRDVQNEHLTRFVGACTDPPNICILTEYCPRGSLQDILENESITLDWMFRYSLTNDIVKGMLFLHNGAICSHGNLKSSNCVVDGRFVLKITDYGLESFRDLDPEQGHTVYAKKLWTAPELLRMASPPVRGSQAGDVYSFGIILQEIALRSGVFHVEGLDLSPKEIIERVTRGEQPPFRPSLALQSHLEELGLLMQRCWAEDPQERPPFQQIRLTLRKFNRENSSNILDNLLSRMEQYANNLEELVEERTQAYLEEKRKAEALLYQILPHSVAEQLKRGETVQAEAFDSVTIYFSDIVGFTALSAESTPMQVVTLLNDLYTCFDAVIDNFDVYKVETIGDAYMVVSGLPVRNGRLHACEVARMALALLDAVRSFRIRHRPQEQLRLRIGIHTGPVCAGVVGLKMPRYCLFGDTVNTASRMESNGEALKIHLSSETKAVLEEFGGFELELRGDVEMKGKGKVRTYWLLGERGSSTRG
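HEK293 cells stably expressing human Npr1 and cGMP GloSensor pGS-40F, loaded 2 h with 2% GloSensor reagent, given compound 30 min at room temperature. Luminescence read before and 20 min after 0.1 nM hNppA.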
FLuc inh-1: Firefly luciferase inhibition profiling of diverse chemical library using quantitative high-throughput screening. hit rate 2.5% among 76,000. AID 1347043, 2019. purified P. pyralis luciferase, luminescence, biochemical. Potency, µM (doses to about 115 µM), actives largely listed as inhibitors; also: % is scaled to controls: 0 for no effect and ±100 for the full control effect; nearly all actives have a fitted effect of over 65% in size
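Luminescence read by CCD imager after adding enzyme (10nM final) to wells holding compound, titrated in qHTS. Substrates 10uM each D-luciferin and ATP; buffer 50mM Tris acetate pH 7.5, 10mM Mg acetate, Tween-20, BSA.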
FLuc SDR no ATP: Firefly luciferase (FLuc-C-HiBiT) SDR gain of signal screen - without ATP. shares compounds with FLuc inh-1. Potency, µM (titrated, usually from 32.7 µM), inactives show top-dose activation (signal gain), actives largely listed as activators. hit rate 7.8% among 1,300. AID 1963318, 2024. Purified FLuc-C-HiBiT, Nano-Glo HiBiT luminescence, no ATP; also: nearly all actives have a fitted effect of over 55% in size
FLuc SDR ATP: Firefly luciferase (FLuc-C-HiBiT) SDR gain of signal screen - plus ATP; shares compounds with FLuc inh-1; purified FLuc-C-HiBiT + ATP, HiBiT complementation luminescence; Potency, µM (doses to about 32.7 µM), for the others: at the top dose activation (gain of signal), most hits filed as activators; hit rate 8.7% among 1,300;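 also: signal reports ligand binding via conformational change of the enzyme rather than luciferase catalysis; % of control where 0% means no effect; nearly all actives have a fitted effect of over 55% in size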
FLuc inh-2: Firefly luciferase (FLuc-C-HiBiT) enzymatic inhibition screen - Functional assay | shares compounds with FLuc inh-1 | purified FLuc-C-HiBiT enzyme, luciferin luminescence | Potency, µM (titrated, usually from 32.7 µM), inactives show at the highest dose activity change, negative = inhibition, usual class: inhibitors | hit rate 42% among 1,300; also: % is scaled to controls: 0 for no effect and ±100 for the full control effect; nearly all actives have a fitted effect of over 70% in size
The depositor's hits bear a star; i = inactive; ? = inconclusive; nt = no result shown; [ ] = another dose, or the depositor's remark. An excerpt weighted towards active compounds, which were near 11% of everything screened. Unless noted, calls follow the shape of the dose curve; as a rule, active = well fitted curve in the direction sought with a large enough effect; inconclusive = small, poorly fitted or top-dose-only effect, or another doubt; inactive = no such curve, though single readings can be large; an effect the other way counts as inactive or inconclusive. Potency is read from the fitted curve at half-maximal effect.

SMILES | 3T3 cytotox | HEK293 tox | NPR1 antag | FLuc inh-1 | FLuc SDR no ATP | FLuc SDR ATP | FLuc inh-2
O=C(Nc1cnc(-c2ccccc2)nc1)c1cccc(F)c1 | 4% | -16% | -4% | ? | nt | nt | nt
COCCN1CCC2(C1)CN(C)c1ccc(C(=O)Nc3ccccc3)cc12 (centres undefined) | ? | 79µM* | 6.3µM* | 0.63µM* | 4µM* | ? | 1.1µM*
NC(=O)[C@@H]1CCCN1C(=O)c1ccc2oc(-c3cccc(F)c3)nc2c1 | ? | ? | 3% | 11µM* | 17% | 16% | -19%
COc1ccc(NC(=O)c2cc3ccccc3o2)c(OC)c1 | nt | nt | nt | nt | 19% | 14% | ?
COc1ccccc1C(=O)N1CC(Oc2ccc(F)cc2F)C1 | -13% | -16% | nt | nt | nt | nt | nt
CNC(=O)c1cc(C2CC2)nc2c1c(C1CCN(C(=O)Cc3ccc(F)cc3)CC1)nn2C | -10% | ? | nt | nt | nt | nt | nt
COc1ccc(C(=O)Nc2cc(S(=O)(=O)c3ccc(Cl)cc3)c(O)c(C)c2C)cc1 | nt | nt | nt | nt | 19% | 14% | -14%
O=c1c2nc(N3CCC(c4ccccc4)CC3)ccc2ncn1C1CC1 | ? | 89µM* | ? | 1.4µM* | 20µM* | ? | 3.6µM*
COc1cccc(N2C(=O)NC(=NC3CCCCC3)C23CCN(CCC(C)C)CC3)c1 | i | -3% | nt | nt | nt | nt | nt
COc1cccc(-c2cc3c(ccn3C(C)C)c(C(=O)NCc3c(C)cc(C)[nH]c3=O)n2)c1 | ? | ? | -1% | i | nt | nt | nt
O=C(CNC(=O)c1ccc(-c2cccc(C(F)(F)F)c2)cc1)NCCc1ccc(Cl)cc1 | -2% | -17% | nt | nt | nt | nt | nt
Cc1cc(-c2cc3c(cn2)CN(Cc2cnc[nH]2)CCN3)ccn1 | nt | nt | nt | nt | 29%[49.3 µM] | 19%[49.3 µM] | 18µM*
CC(C)c1ccc(C(=O)Nc2ccc(-c3nc4ccccc4s3)c(Cl)c2)cc1 | nt | nt | nt | nt | 12% | 7% | -9%
Fc1ccc(Cc2cn3cc(-c4ccc(F)cc4)nc3s2)cc1 | nt | nt | nt | nt | ? | ? | 0.88µM*
CCc1nc(-c2ccc(OC3CCN(C(=O)Cc4cccc(OC)c4)C3)cc2)no1 (centres undefined) | -29% | ? | ? | i | nt | nt | nt
Cc1c(CCNC(=O)c2ccc(Br)o2)sc2nc(-c3ccc(Cl)cc3)nn12 | nt | nt | nt | nt | 19% | 11% | ?
CC(C)CN1C(=O)CO[C@H](c2ccc(NC(=O)C(C)C)cc2)[C@H]1CO | -4%[174 µM] | i | 4%[70.6 µM] | i | nt | nt | nt
CC(C)(Oc1ccc(-c2nc3cc(Cl)ccc3s2)cc1)C(=O)O | nt | nt | nt | nt | ? | ? | 8.8µM*
CC(C)C[C@@H]1N[C@H](C(=O)NCCN2CCCC2)Cc2c[nH]c3cccc1c23 | ? | ? | -7%[70.6 µM] | i | nt | nt | nt
COc1ccc(-c2nc(C(C)C)nc3c2CCN([S+](=O)([O-])c2ccc(C)cc2)CC3)cc1 | -11% | i | 2% | i | nt | nt | nt
COc1ccc(NC(=O)c2ccc3c(c2)NC(C)(COc2ccccc2)CO3)cn1 (centres undefined) | ? | ? | ? | i | nt | nt | nt
O=C(c1ccccc1C(F)(F)F)N1CCOc2c(cc(-c3nc4ccccc4s3)cc2OC2CCOC2)C1 (centres undefined) | nt | nt | nt | nt | 12% | 8% | 3%
Cc1ncccc1C(=O)N1CC(Oc2ccc(-c3nc(-c4ccccc4)no3)cc2)C1 | ? | 13µM* | ? | 1µM* | 22% | ? | 6.2µM*
CN(C)CCN(C)Cc1cn(Cc2ccccc2)nc1-c1ccc2c(c1)OCO2 | 1% | i | 3% | i | nt | nt | nt
COc1ccc(CNC(=O)Nc2cccc(-c3ccc(N4CCCCC4)nn3)c2)cc1 | ? | ? | 8.9µM* | 0.25µM* | 2µM* | ? | 0.5µM*
SMILES | 3T3 cytotox | HEK293 tox | NPR1 antag | FLuc inh-1 | FLuc SDR no ATP | FLuc SDR ATP | FLuc inh-2
COc1ccc(OCC(=O)Nc2cccc(-c3nc4ccccc4s3)c2C)cc1 | nt | nt | nt | nt | 27% | 16% | 7.9µM*
Cc1ccc(NC(=O)c2cc(NC(=O)C3CC3)cc3nc(C)ccc23)cc1 | ? | ? | 4% | i | nt | nt | nt
COc1ccc(C2=NOC3(CCCN([S+](=O)([O-])c4cccc(OC)c4)C3)C2)cc1 (centres undefined) | -26% | ? | nt | nt | nt | nt | nt
Cc1cc(-c2cc3c(cn2)CN(Cc2ccccn2)CCN3)ccn1 | 89µM* | ? | 2%[70.6 µM] | 14µM* | 21%[49.3 µM] | 19%[49.3 µM] | ?
CNC(=O)c1cc(C)nc2onc(C3CCCN3[S+](=O)([O-])c3ccccc3)c12 (centres undefined) | -10% | -9% | nt | nt | nt | nt | nt
COc1ccc(-c2nc3ccccc3s2)cc1NC(C)=O | nt | nt | nt | nt | 15% | 15% | ?
Clc1ccc(-c2cn3cc(Cc4ccccc4)sc3n2)cc1 | nt | nt | nt | nt | 30% | ? | 0.79µM*
Cc1cc(C)c(CNC(=O)c2nc(-c3ccccc3)cc3[nH]ccc23)c(=O)[nH]1 | ? | ? | -1%[70.6 µM] | i | nt | nt | nt
O=C1CC2(CCN([S+](=O)([O-])c3ccccc3)CC2)Oc2ccccc2N1 | ? | ? | 11% | i | nt | nt | nt
O=C(CSc1nccn1Cc1ccco1)Nc1ccc(OC(F)(F)F)cc1 | nt | nt | nt | nt | 13% | 11% | ?
Cc1ncc(CC(=O)NCc2ccc3[nH]c(-c4ccccc4F)c(C)c3c2)c(=O)[nH]1 | ? | ? | 0% | 13µM* | 18% | 15% | ?
Cc1c(C(=O)Nc2cccc(-c3nc4ccccc4s3)c2)oc2ccc(F)cc12 | nt | nt | nt | nt | 12% | 8% | -14%
Cc1cccnc1CNC[C@H]1O[C@@H]2C[C@@H](CC(=O)N3CCOCC3)O[C@@H]2[C@@H]1O | 2%[174 µM] | 4%[172 µM] | 6%[70.6 µM] | i | nt | nt | nt
Nc1nn(-c2ccccc2)nc1C(=O)OCc1ccccc1 | nt | nt | nt | nt | 13% | 10% | -13%
